Screening data deposited in PubChem by National Center for Advancing Translational Sciences (NCATS).
Compounds with a hit are over-represented: about 5.4% of the library has one in this group of screens.
Sm TGR block: qHTS Assay for the Inhibitors of Schistosoma Mansoni Peroxiredoxins | Schistosoma mansoni thioredoxin glutathione reductase (TGR), Q962Y6 | purified TGR, DTNB reduction, TNB absorbance 405 nm | Potency, µM (doses to about 114 µM), for the others: top-dose activity change, negative = inhibition, hits mostly inhibitors | 360,000 compounds, 3% hits | AID 485364, 2010; active means well fitted inhibition curve with a large enough effect; inconclusive means small, poorly fitted or top-dose-only effect; inactive means no such curve, though single readings can be large or run the other way; further: nearly all actives have a fitted effect of over 60% in size
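TGR 20 nM + NADPH 100 uM (dispensed conc.), cpd preinc 15 min RT; start with NADPH (500 uM addition) then DTNB (15 mM addition). Kinetic TNB absorbance, 405 nm filter. Four-parameter Hill fit across titration.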
VACV mCherry inh: qHTS for Stage-Specific Inhibitors of Vaccinia Orthopoxvirus: mCherry Reporter Primary qHTS; Vaccinia virus mCherry reporter infection, fluorescence; Potency, µM (highest dose often 36.5 µM), inactives show at the highest dose activity change, negative = inhibition, usual class: inhibitors; 310,000 compounds, 0.63% hits; AID 720579, 2013; calls by dose curve; tested in A549 cells; further: nearly all actives have a fitted effect of over 35% in size
Marburg entry inh: qHTS for inhibitors of binding or entry into cells for Marburg Virus; Marburg virus pseudotyped entry inhibition, cell reporter; 300,000 compounds, 1.8% hits; Potency, µM (series often up to 37.8 µM), inactives show at the highest dose activity change, negative = inhibition, actives largely listed as inhibitors; AID 540276, 2011; calls by dose curve; tested in HEK293 cells
FMDV inh: High Throughput Screening for Foot and Mouth Disease Virus Antivirals | 410,000 compounds, 1.2% hits | FMDV antiviral cell-based qHTS | Potency, µM (titrated, usually from 57.9 µM), for inactives: at the top dose activity change, negative = inhibition, actives largely listed as inhibitors | AID 1159524, 2015; calls by dose curve; tested in HEK293T cells; further: read-out not given here; nearly all actives have a fitted effect of over 45% in size
Lassa entry inh: qHTS for Inhibitors of binding or entry into cells for Lassa Virus. Lassa virus pseudotype entry inhibition, cell reporter. Potency, µM (top dose mostly 37.9 µM), for inactives: at the highest dose activity change, negative = inhibition, hits mostly inhibitors. 300,000 compounds, 1.2% hits. AID 540256, 2011; calls by dose curve; tested in HEK293 cells; further: nearly all actives have a fitted effect of over 50% in size
Vaccinia Venus: qHTS for Stage-Specific Inhibitors of Vaccinia Orthopoxvirus: Venus Reporter Primary qHTS; Potency, µM (highest dose often 36.5 µM), for inactives: at the highest dose activity change, negative = inhibition, most hits filed as inhibitors; 330,000 compounds, 0.46% hits; Vaccinia virus Venus reporter expression, fluorescence; calls by dose curve; tested in A549 cells; further: nearly all actives have a fitted effect of over 30% in size
* hit, by the source's call; i = inactive; ? = inconclusive; / = no result given; + = active, no number; [ ] = dose if it differs, or a comment. On the % scale 0 is the no-effect control and ±100 the full control effect; potency means the concentration at half of the fitted maximal effect.

SMILES	Sm TGR block	VACV mCherry inh	Marburg entry inh	FMDV inh	Lassa entry inh	Vaccinia Venus
COC(=O)c1ccc(COC(=O)c2[nH]c(C)c(C(C)=O)c2C)o1	64.2%	/	?	12.6µM*	-27.0%	?
O=C(c1ccco1)N1CCN(C(=O)C2Cc3ccccc3CN2S(=O)(=O)c2ccc(F)cc2)CC1 (configuration not stated)	50.1µM*	-6.3%	15.5%	-9.2%	5.3%	-7.7%
C1CCc2nc3c(nc2C1)CCCC3	-2.6%	29.0%	/	5.6%	/	1.3%
CCOC(=O)[C@]12Cc3c(cc(OC)c(OC)c3OC)[C@H]1N(CCC(=O)OC)C(=O)c1cc(OC)ccc12	/	-18.7%	/	28.2µM*	/	-26.0%
C=CCN1CC[C@]23c4c5ccc(O)c4O[C@@H]2/C(=N/N=C2\CC[C@@]4(O)C6Cc7ccc(O)c8c7[C@@]4(CCN6CC=C)[C@@H]2O8)CC[C@@]3(O)C1C5	/	/	4.47µM*	/	16.4µM*	/
O=C(CCCN1C(=O)c2cccc3cccc(c23)C1=O)N1CCN(c2ccccc2O)CC1	-2.9%	?	?	-22.7%	7.94µM*	-29.2%
CCOc1ccc2nc3cc(NCc4ccc(OC)cc4)ccc3c(N)c2c1	-4.5%	/	/	?	/	/
Cn1c(C2CCC2)nc2cc(C(=O)N3CCOc4ccccc4C3)cc(NC(=O)C3CCCO3)c21 (configuration not stated)	/	-18.2%	/	-6.8%	/	-4.3%
COC(=O)c1c(C)oc(C)c1S(=O)(=O)N(C)C1CCCCC1	44.7µM*	-11.0%	0.1%[46.1 µM]	31.4%	1.4%[46.1 µM]	-13.5%
N#Cc1c(N2CCNCC2)nc(-c2ccco2)c2c1CCCC2	6.8%	-0.6%	?	-18.9%	-7.0%[46.1 µM]	-6.3%
c1coc(-c2nnc(-c3ccco3)nn2)c1	3.98µM*	?	16.5%[46.1 µM]	11.8%	25.2%	3.9%
COc1ccccc1CCn1cnc(C)c1CC(C)C	/	6.9%	/	-22.2%	/	-1.3%
Cc1ccc(SC(=O)c2c([N+](=O)[O-])c(C)nn2C)cc1	5.62µM*	-21.3%[7.34 µM]	9.8%[46.1 µM]	?	-12.6%	-12.1%[7.34 µM]
COc1ccc(N(CC(=O)NCc2ccco2)S(=O)(=O)c2ccc(C)cc2)cc1OC	-5.5%	-13.7%	?	-4.9%	-3.7%	-13.4%
CCCCCC1CCNCC1	/	i	/	/	/	-11.6%
COc1ccc([C@@]23Oc4cc(OC)cc(OC)c4[C@]2(O)[C@H](O)[C@H](C(=O)N(C)C)[C@H]3c2ccccc2)cc1	/	+	0.112µM*	?	?	0.0001µM*
Cc1cnc(C(=O)Nc2cccc3cccnc23)cn1	6.4%	?	?	12.4%	1.64µM*	?
COc1cccc(NC(=O)C(C)n2c(=O)cc(C(F)(F)F)c3c(C)nn(C)c32)c1 (configuration not stated)	-3.4%	-15.0%	/	-28.2%	3.0%[46.1 µM]	2.9%
CCOC(=O)CC(NC(=O)c1ccco1)c1ccccc1Cl (configuration not stated)	9.6%	-1.2%	-11.6%	13.4%	?	-11.6%
CC(C)NC(=O)c1cn([C@H]2CC[C@@H](NC(=O)/C=C/c3cccs3)CC2)nn1	/	-0.5%	/	0.0%	/	-17.4%
COc1cc(-c2c(C#N)c(N)nc3c2c(C)nn3-c2ccc(C)c(C)c2)cc(OC)c1OC	0.2%	/	20.6µM*	-12.9%	?	/
COc1ccc(-c2noc(C3CC(=O)N(c4ccc(C)c(F)c4)C3)n2)c(OC)c1 (configuration not stated)	-2.1%	3.8%	/	0.0%	1.0%[46.1 µM]	7.1%
Brc1ccc2c(c1)C(OC1CN3CCC1CC3)c1ccccc1CS2 (configuration not stated)	89.1µM*	?	3.98µM*	-10.6%	?	11.2µM*
O=C(NCc1cccs1)c1ccc(CS(=O)(=O)c2ccc(Cl)cc2)o1	3.5%	-15.9%	-13.6%	-8.3%	11.6µM*	-14.4%
CCN(CCCNC(=O)CSc1cc(=O)n(C)c2cc(Cl)ccc12)c1ccccc1	-1.0%	-10.3%	24.6%[46.1 µM]	-17.8%	?	-11.7%
SMILES	Sm TGR block	VACV mCherry inh	Marburg entry inh	FMDV inh	Lassa entry inh	Vaccinia Venus
CCN(CC)CCNC(=O)c1ccc2c(c1)NC(=O)C(CS(=O)(=O)Cc1ccc(F)cc1Cl)N2 (configuration not stated)	-29.7%	-11.2%	/	14.4%	?	0.1%
Cc1ccc(-n2c(SCC(=O)NNC(=S)Nc3ccccc3)nc3ccccc3c2=O)cc1	-3.4%	-13.0%	8.91µM*	-14.8%	0.7%	-6.6%
CCCN1CCN(CCCNC(=O)c2ccc3c(c2)sc2nc(-c4ccc(C)cc4)cn23)CC1	-1.3%	7.08µM*	/	4.8%	3.0%[46.1 µM]	?
COCC1CCCN(C(=O)c2ccc3oc(CCCc4ccccc4)nc3c2)C1 (configuration not stated)	28.2µM*	-3.5%	6.6%[46.1 µM]	-0.1%	-0.6%[46.1 µM]	-14.6%
COc1cc(OC)cc(-c2cc3nc(C)c(CCC(=O)Nc4ccc(F)c(Cl)c4)c(C)n3n2)c1	-3.3%	-20.4%	?	31.6µM*	-21.5%[46.1 µM]	-14.5%
c1ccc(Nc2ncnc3ccc(-c4ccoc4)cc23)cc1	/	/	/	-26.8%	/	/
CCn1cc(/C=C/c2cc[n+](C)cc2)c2ccccc21	-20.6%	/	/	-22.5%	/	/
CC(C)CO/N=C1\C[C@@H](O)[C@@H](O)[C@@H]2[C@@H]3C(=O)N(c4cccc(Oc5ccccc5)c4)C(=O)[C@@H]3CC[C@@H]12	/	/	-1.1%[14.2 µM]	/	/	/
O=c1[nH]c(SCc2ccccc2Cl)nc2c1CCCC2	12.1%	/	-2.9%	-9.5%	1.4%	/
COc1ccc(-n2c3c(cc(C(=O)NC4CCSC4=O)c2=O)C(=O)CC(C)(C)C3)cc1 (configuration not stated)	-4.1%	0.6%	-1.5%	-2.1%	-5.3%	-2.2%
CC(C)NC[C@H](O)c1ccc(O)c(O)c1	44.7µM*	-0.2%	?	-16.2%	1.0%	-15.1%
COc1ccc([C@@H]2C(C#N)=C(C)NC3=C2C(=O)c2ccccc23)cc1	/	/	-23.5%	/	/	/
CCOc1ccccc1CNC(=O)c1ccc(N2Cc3ccccc3Oc3ncccc32)s1	-1.2%	-16.1%	/	-14.4%	-3.1%[46.1 µM]	-10.5%
N#CC1=C(N)Oc2c(ccc3cccnc23)C1c1ccccc1 (configuration not stated)	39.8µM*	/	/	?	/	/
COc1cc(C(=O)Oc2cccc(Nc3ncnc4ccccc34)c2)cc(OC)c1OC	-13.4%	-10.1%	?	/	?	-10.2%
O=C1[C@H]2[C@H]3[C@H](O)[C@H](O)C/C(=N\OCc4ccccc4)[C@H]3CC[C@H]2C(=O)N1C[C@@H]1CCCO1	/	/	-6.8%[14.2 µM]	/	/	/
Clc1ccc(Cn2ncc3c(N4CCCCC4)ncnc32)c(Cl)c1	5.8%	/	1.9%	28.2µM*	3.2%	-15.7%
O=C(CSCc1ccc(Cl)cc1)NCCSCc1ccco1	28.2µM*	i	-10.9%	-10.4%	-16.0%	2.7%
CCc1ccc(N(C(=O)c2csnn2)C(C(=O)NC2CCCC2)c2cccnc2)cc1 (configuration not stated)	-15.7%	-4.8%	?	-2.4%	?	-15.2%
O=C1C2CC=C(Cl)CC2C(=O)N1CC1OCCc2ccccc21 (configuration not stated)	79.4µM*	-13.1%	-1.0%[46.1 µM]	-5.7%	-0.6%	-9.4%
CCCCNC(=O)CS(=O)Cc1nc(-c2cccs2)oc1C (configuration not stated)	6.31µM*	17.6%	/	0.0%	/	-4.1%
O=C(C=Cc1ccco1)c1ccco1	/	-9.9%	-6.7%	72.0%	-15.1%	0.6%
